In PubChem BioAssay (EPA / NIEHS):
Records with an inconclusive call do not appear. Calls of active or inactive are those of the source. Rule for the calls, unless noted: active = hit-call score of the fitted dose curve at least 0.9, where 1 is the maximum; inactive = score below 0.9.

Tests used:
[1] = target: Bile acid receptor (Homo sapiens) (UniProt Q96RI1); experiment: ATG_FXR_TRANS: Attagene TRANS-FACTORIAL HepG2 Assay for Farnesoid X Receptor (FXR) (AID 2282979; active = hit-call score of the fitted dose curve at least 0.9, where 1 is the maximum;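 note: hits raise reporter mRNA above DMSO so AC50 marks FXR activation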); settings: HepG2 Attagene TRANS FXR-GAL4 reporter transcription
In short: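 Reporter transcripts from transfected HepG2 cells were measured 24 h after dosing, using RT-PCR with capillary electrophoresis of 6-FAM-labelled fragments. The read-out reflects activity of exogenous FXR-Gal4 chimera on GAL4-UAS units, with induction relative to DMSO.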

[2] = ATG_M_32_TRANS: Attagene TRANS-FACTORIAL HepG2 Assay for M32 Transcription Factor (Internal Marker) (AID 2282984; active = hit-call score of the fitted dose curve at least 0.9, where 1 is the maximum;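 note: transcript level of a background control reporter unit measured by RT-PCR and capillary electrophoresis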); settings: HepG2 Attagene TRANS M32 internal marker reporter
In short: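 Read-out: fluorescent reporter cDNA fragments resolved by capillary electrophoresis after RT-PCR of total RNA. Transfected HepG2 cells were exposed to chemical for 24 h. Activity scored in the positive direction relative to DMSO.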

[3] = target: Nuclear receptor subfamily 4 group A member 2 (Homo sapiens) (UniProt P43354); experiment: ATG_NURR1_TRANS: Attagene TRANS-FACTORIAL HepG2 Assay for human Nuclear Receptor Related Protein 1 (NURR1) (AID 2282985; active = hit-call score of the fitted dose curve at least 0.9, where 1 is the maximum); settings: HepG2 Attagene TRANS reporter, mRNA readout
In short: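 Read-out: reporter mRNA induction by RT-PCR plus capillary electrophoresis with fluorescence detection, after 24 h dosing of transfected HepG2 cells. Exogenous NR-Gal4 chimera activity drives GAL4-UAS reporter; activity fitted upward versus DMSO.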

[4] = target: Transcriptional activator Myb (Homo sapiens) (UniProt P10242); experiment: ATG_Myb_CIS: Attagene CIS-FACTORIAL HepG2 Assay for human Myeloblastosis (Myb) Proto-Oncogene Transcription Factor (AID 2282986); settings: HepG2 Attagene CIS-FACTORIAL Myb reporter transcription; actives raise or lower the signal
In short: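 HepG2 cells were transiently transfected with cis-regulated multiple reporter transcription units reflecting endogenous Myb activity, then exposed to compound for 24 hours. Reporter mRNA was measured by RT-PCR with capillary electrophoresis; bidirectional fitting versus DMSO baseline.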

[5] = target: Nuclear respiratory factor 1 (Homo sapiens) (UniProt Q16656); experiment: ATG_NRF1_CIS: Attagene CIS-FACTORIAL HepG2 Assay for human Nuclear Respiratory Factor 1 (NRF1) Orphan Gene (AID 2282987); settings: HepG2 NRF1 cis-element reporter, Attagene multiplex; actives raise or lower the signal
In short: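 HepG2 cells transiently transfected with multiple reporter transcription units under cis-regulatory promoter control, so endogenous transcription-factor activity is read. After 24 h compound exposure, reporter mRNA quantified by RT-PCR, fluorescent labelling, HpaI digestion and capillary electrophoresis; bidirectional fitting versus DMSO.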

[6] = ATG_NFI_CIS: Attagene CIS-FACTORIAL HepG2 Assay for human Nuclear Factor I (NFI) (AID 2282989); settings: HepG2 cis-regulatory reporter, NFI response element transcription; actives raise or lower the signal
In short: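 After transient transfection of HepG2 with cis-promoter reporter constructs and 24 h dosing, RNA is reverse-transcribed, amplified, 6-FAM end-labelled and HpaI-digested before capillary analysis. Bidirectional curve fitting against DMSO.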

[7] = target: Myc proto-oncogene protein (Homo sapiens) (UniProt P01106); experiment: ATG_Myc_CIS: Attagene CIS-FACTORIAL HepG2 Assay for human Myelocytomatosis (Myc) Proto-Oncogene Transcription Factor (AID 2282990); settings: HepG2, Attagene cis-reporter transcription factor activity; actives raise or lower the signal
In short: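 Transiently transfected HepG2 cells bearing cis-promoter reporter units for endogenous transcription factors; 24 h exposure. Reporter mRNA measured by RT-PCR, 6-FAM primer extension, HpaI cut and capillary electrophoresis; bidirectional fit relative to DMSO.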

[8] = ATG_NF_kB_CIS: Attagene CIS-FACTORIAL HepG2 Assay for human Nuclear Factor Kappa B (NF-kB) (AID 2282991); settings: HepG2 Attagene cis-factorial NF-kB reporter mRNA; actives raise or lower the signal
In short: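 HepG2 cells transiently transfected with multiplexed cis-element reporter units measuring endogenous transcription factor activity; reporter mRNA read 24 h after dosing by RT-PCR, fluorescent labelling, HpaI digestion and capillary electrophoresis. Bidirectional fit against DMSO baseline.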

[9] = ATG_NRF2_ARE_CIS: Attagene CIS-FACTORIAL HepG2 Assay for human Nuclear Factor Erythroid 2 Related Factor 2 (NFR2) response to Antioxidant Response Elements (ARE) (AID 2282992); settings: HepG2 Attagene ARE/NRF2 reporter, transcription factor activity; actives raise or lower the signal
In short: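 Readout: reporter mRNA quantified by RT-PCR plus FAM-labelled primer extension, HpaI digestion and capillary electrophoresis, 24 h after dosing transfected HepG2 cells. Gain or loss of signal is fitted bidirectionally against DMSO baseline.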

[10] = ATG_Oct_MLP_CIS: Attagene CIS-FACTORIAL HepG2 Assay for human Octamer-Binding Transcription Factor (Oct) (AID 2282993); settings: HepG2 Attagene cis-factorial Oct reporter, mRNA; actives raise or lower the signal
In short: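 Cells of the HepG2 line express promoter-controlled reporter sequences whose mRNA levels, after 24 h treatment, are measured by RT-PCR and capillary electrophoresis. Increases and decreases are scored relative to DMSO.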

[11] = target: Cellular tumor antigen p53 (Homo sapiens) (UniProt P04637); experiment: ATG_p53_CIS: Attagene CIS-FACTORIAL HepG2 Assay for human p53 Transcription Factor (AID 2282994); settings: HepG2 p53 cis-element reporter, Attagene mRNA; actives raise or lower the signal
In short: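 Read-out: reporter mRNA by RT-PCR plus capillary electrophoresis with fluorescence detection. Human HepG2 liver cells carried transfected multi-reporter cis-element constructs, dosed 24 h. Gain or loss of signal fitted bidirectionally against DMSO control.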

[12] = BSK_3C_TissueFactor: BioMAP Diversity Plus: 3C Assay for Tissue Factor Biomarker Activity (AID 2282997); settings: BioMAP 3C HUVEC, tissue factor biomarker readout; actives raise or lower the signal
In short: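 Tissue factor on primary human umbilical vein endothelium was read by ELISA 24 h after dosing, gain or loss relative to DMSO. Cytotoxicity ran alongside via SRB (0.1%, TCA-fixed, 560 nm).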

[13] = BSK_3C_uPAR: BioMAP Diversity Plus: 3C Assay for Urokinase-type plasminogen activator receptor (uPAR) Biomarker Activity (AID 2282998); settings: BioMAP 3C HUVEC, uPAR biomarker ELISA; actives raise or lower the signal
In short: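 Endothelial primary cells of human umbilical vein origin received test chemical; 24 h later uPAR was assayed by ELISA. Fitting was bidirectional, DMSO as negative control.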

[14] = BSK_3C_VCAM1: BioMAP Diversity Plus: 3C Assay for Vascular cell adhesion molecule 1 (VCAM1) Biomarker Activity (AID 2282999); settings: BioMAP 3C HUVEC, VCAM1 ELISA, cytokine-stimulated; actives raise or lower the signal
In short: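 HUVEC primary cells, 24 h compound exposure; VCAM-1 by ELISA; gain/loss of signal fitted bidirectionally vs DMSO baseline.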

[15] = BSK_4H_Eotaxin3: BioMAP Diversity Plus: 4H Assay for Eotaxin 3 Biomarker Activity (AID 2283000); settings: primary human endothelial cells (HUVEC); actives raise or lower the signal
In short: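 Human umbilical vein endothelial cells (BSK_4H system) dosed with test chemical; Eotaxin-3 (CCL26) measured by ELISA 24 h after dosing. Bidirectional curve fitting relative to DMSO negative control as baseline.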

[16] = target: human Peroxisome Proliferator-activated Receptor alpha (PPARa), PPARA (gene 5465) (UniProt Q07869); experiment: ATG_PPARa_TRANS: Attagene TRANS-FACTORIAL HepG2 Assay for human Peroxisome Proliferator-activated Receptor alpha (PPARa) (AID 2283001; active = hit-call score of the fitted dose curve at least 0.9, where 1 is the maximum;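 for AC50: potency for gain of reporter signal over DMSO so agonist or activator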)
In short: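 Transient HepG2 transfection, GAL4-UAS reporters, NR-Gal4 chimeras; 24 h compound exposure. Readout: reporter transcripts by RT-PCR, 6-FAM primer extension, HpaI digest, capillary electrophoresis. Positive direction vs DMSO baseline.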

[17] = target: Oxysterols receptor LXR-beta (Homo sapiens) (UniProt P55055); experiment: ATG_LXRb_TRANS: Attagene TRANS-FACTORIAL HepG2 Assay for human Liver X Receptor beta (LXRb) (AID 2282981; active = hit-call score of the fitted dose curve at least 0.9, where 1 is the maximum); settings: HepG2 Attagene TRANS GAL4-LXRb reporter, mRNA
In short: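 Readout: fluorescent reporter mRNA fragments resolved by capillary electrophoresis after RT-PCR. System: transiently transfected human HepG2, exogenous LXRb-Gal4 chimera driving GAL4-UAS reporter, 24 h dosing. Activity fitted upward against DMSO baseline.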

[18] = ATG_M_06_TRANS: Attagene TRANS-FACTORIAL HepG2 Assay for M06 Transcription Factor (Internal Marker) (AID 2282983; active = hit-call score of the fitted dose curve at least 0.9, where 1 is the maximum;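 note: reporter transcript level by RT-PCR then capillary electrophoresis fluorescence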); settings: HepG2 Attagene TRANS M06 internal marker reporter
In short: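 Background-control reporter readout: after 24 h chemical exposure of transiently transfected HepG2 (GAL4-UAS reporter units), mRNA quantified by RT-PCR with fluorescent labeling and capillary electrophoresis. Gain-of-signal fitting against DMSO baseline.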

[19] = target: Glucocorticoid receptor (Homo sapiens) (UniProt P04150); experiment: ATG_GR_TRANS: Attagene TRANS-FACTORIAL HepG2 Assay for human Glucocorticoid Receptor (GR) (AID 2282978; active = hit-call score of the fitted dose curve at least 0.9, where 1 is the maximum;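 note: activators score as hits since higher reporter transcript over DMSO is fitted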); settings: HepG2 Attagene TRANS GR reporter, mRNA transcription
In short: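 HepG2 cells transiently transfected with multiplexed reporter units in which chimeric NR-GAL4 proteins drive GAL4-UAS reporters; 24 h compound exposure. Reporter mRNA measured by RT-PCR, 6-FAM labelling, HpaI digestion and capillary electrophoresis; gain-of-signal fitted versus DMSO.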

Measured: AC50

Myc proto-oncogene protein (Homo sapiens), sequence (P01106 whole entry, looked up): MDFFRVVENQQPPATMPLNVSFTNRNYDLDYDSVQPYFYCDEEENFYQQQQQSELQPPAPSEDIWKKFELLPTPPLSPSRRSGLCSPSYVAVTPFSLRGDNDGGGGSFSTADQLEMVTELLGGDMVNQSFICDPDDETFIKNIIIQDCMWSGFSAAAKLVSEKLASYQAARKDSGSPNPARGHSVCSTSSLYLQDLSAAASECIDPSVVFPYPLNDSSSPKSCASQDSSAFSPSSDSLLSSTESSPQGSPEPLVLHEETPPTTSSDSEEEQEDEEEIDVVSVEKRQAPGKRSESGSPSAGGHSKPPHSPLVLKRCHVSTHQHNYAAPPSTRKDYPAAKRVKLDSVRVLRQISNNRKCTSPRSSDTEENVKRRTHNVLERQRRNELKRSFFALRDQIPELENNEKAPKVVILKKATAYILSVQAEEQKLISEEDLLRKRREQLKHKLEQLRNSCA
human Peroxisome Proliferator-activated Receptor alpha (PPARa), PPARA (gene 5465), sequence (Q07869 whole entry, looked up, the tested form may be a part): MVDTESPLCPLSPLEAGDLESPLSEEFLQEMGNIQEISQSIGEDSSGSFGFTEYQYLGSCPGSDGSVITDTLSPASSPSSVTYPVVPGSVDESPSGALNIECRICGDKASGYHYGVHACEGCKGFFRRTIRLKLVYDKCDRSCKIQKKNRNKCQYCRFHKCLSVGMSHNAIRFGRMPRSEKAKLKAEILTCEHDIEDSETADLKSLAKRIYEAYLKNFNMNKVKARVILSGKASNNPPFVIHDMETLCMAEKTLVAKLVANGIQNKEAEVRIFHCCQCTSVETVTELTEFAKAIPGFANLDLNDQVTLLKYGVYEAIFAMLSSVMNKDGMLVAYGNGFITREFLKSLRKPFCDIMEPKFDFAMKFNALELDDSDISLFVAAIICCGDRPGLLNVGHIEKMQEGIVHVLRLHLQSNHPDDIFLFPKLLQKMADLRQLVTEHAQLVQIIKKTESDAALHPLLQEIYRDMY
Nuclear receptor subfamily 4 group A member 2 (Homo sapiens), sequence (P43354 whole entry, looked up, the tested form may be a part): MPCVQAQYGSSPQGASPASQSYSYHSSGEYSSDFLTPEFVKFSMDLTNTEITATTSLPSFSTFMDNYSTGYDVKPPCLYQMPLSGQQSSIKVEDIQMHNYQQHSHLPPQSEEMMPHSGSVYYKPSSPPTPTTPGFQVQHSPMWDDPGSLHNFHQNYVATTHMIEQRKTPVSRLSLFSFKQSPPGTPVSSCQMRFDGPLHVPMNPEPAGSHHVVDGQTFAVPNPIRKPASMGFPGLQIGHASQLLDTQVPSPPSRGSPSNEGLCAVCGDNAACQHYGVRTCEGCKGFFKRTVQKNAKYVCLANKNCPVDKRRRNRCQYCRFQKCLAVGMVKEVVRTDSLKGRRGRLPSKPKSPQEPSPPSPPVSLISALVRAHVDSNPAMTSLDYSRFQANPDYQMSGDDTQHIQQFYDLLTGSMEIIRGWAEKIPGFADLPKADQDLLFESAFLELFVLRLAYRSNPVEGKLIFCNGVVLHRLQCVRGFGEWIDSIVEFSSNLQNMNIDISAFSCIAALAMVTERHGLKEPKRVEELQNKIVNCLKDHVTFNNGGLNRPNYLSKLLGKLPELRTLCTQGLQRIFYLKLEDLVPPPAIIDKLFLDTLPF
Bile acid receptor (Homo sapiens), sequence (Q96RI1 whole entry, looked up, the tested form may be a part): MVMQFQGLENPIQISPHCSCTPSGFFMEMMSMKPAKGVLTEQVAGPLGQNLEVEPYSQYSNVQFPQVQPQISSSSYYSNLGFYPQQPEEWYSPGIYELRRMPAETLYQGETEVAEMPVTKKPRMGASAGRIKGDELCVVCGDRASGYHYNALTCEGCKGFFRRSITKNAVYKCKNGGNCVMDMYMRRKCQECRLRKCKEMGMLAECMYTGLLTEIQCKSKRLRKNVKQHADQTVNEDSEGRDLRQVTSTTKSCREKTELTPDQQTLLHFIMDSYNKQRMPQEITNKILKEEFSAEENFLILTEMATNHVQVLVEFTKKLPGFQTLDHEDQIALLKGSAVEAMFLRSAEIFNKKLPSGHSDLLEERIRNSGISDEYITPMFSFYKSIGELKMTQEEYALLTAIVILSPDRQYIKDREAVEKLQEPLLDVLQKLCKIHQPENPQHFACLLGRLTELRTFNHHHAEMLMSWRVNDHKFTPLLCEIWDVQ
Transcriptional activator Myb (Homo sapiens), sequence (P10242 whole entry, looked up): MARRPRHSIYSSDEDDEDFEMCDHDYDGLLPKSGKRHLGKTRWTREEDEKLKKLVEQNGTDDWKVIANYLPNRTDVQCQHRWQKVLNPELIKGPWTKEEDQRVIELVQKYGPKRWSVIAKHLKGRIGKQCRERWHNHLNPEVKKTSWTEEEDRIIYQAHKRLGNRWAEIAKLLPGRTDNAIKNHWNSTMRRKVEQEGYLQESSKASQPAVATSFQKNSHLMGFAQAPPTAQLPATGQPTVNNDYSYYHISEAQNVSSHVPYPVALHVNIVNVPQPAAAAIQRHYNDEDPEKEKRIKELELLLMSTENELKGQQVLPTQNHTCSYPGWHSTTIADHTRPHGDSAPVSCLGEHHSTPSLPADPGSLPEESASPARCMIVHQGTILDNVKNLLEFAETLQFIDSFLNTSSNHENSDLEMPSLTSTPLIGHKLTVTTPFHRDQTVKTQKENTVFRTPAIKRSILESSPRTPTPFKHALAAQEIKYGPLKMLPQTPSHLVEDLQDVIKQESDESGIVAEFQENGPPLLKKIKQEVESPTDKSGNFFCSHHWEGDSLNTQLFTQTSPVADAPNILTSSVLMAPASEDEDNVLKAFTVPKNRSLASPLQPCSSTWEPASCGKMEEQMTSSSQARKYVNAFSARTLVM
Nuclear respiratory factor 1 (Homo sapiens), sequence (Q16656 whole entry, looked up): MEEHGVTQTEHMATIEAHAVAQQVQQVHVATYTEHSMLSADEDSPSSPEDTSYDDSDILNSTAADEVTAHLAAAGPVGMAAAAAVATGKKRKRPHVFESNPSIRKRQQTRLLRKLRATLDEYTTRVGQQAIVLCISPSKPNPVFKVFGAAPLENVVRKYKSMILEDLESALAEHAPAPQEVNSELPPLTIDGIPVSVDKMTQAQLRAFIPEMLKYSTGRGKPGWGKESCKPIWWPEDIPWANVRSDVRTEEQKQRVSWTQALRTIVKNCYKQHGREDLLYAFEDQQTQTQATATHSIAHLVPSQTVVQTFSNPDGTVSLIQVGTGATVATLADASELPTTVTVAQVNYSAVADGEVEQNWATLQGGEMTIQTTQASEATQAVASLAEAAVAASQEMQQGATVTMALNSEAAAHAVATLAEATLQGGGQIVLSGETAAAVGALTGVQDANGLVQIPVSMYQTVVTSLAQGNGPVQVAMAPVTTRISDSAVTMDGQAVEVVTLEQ
Cellular tumor antigen p53 (Homo sapiens), sequence (P04637 whole entry, looked up): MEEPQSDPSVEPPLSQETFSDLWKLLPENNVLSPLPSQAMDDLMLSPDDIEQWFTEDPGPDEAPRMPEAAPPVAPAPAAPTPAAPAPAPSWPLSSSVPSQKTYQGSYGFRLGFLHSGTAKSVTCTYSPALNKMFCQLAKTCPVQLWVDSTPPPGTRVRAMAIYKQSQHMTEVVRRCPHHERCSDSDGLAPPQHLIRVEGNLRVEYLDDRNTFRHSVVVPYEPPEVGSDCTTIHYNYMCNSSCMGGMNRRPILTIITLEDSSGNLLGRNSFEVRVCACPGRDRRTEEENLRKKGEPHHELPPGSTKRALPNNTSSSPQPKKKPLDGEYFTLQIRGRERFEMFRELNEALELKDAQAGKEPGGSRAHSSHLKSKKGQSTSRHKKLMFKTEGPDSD
Oxysterols receptor LXR-beta (Homo sapiens), sequence (P55055 whole entry, looked up, the tested form may be a part): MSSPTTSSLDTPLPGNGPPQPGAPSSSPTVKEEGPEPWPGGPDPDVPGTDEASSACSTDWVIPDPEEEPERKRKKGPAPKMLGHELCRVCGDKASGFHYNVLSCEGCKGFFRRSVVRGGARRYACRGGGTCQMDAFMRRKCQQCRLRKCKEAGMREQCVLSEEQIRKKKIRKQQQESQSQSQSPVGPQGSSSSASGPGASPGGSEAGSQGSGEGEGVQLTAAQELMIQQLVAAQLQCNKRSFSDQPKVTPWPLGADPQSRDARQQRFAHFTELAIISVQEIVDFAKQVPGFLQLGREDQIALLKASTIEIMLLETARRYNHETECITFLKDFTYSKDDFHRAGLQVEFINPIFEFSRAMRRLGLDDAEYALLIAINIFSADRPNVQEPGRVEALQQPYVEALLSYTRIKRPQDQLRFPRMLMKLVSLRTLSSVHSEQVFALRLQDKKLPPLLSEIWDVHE
Glucocorticoid receptor (Homo sapiens), sequence (P04150 whole entry, looked up, the tested form may be a part): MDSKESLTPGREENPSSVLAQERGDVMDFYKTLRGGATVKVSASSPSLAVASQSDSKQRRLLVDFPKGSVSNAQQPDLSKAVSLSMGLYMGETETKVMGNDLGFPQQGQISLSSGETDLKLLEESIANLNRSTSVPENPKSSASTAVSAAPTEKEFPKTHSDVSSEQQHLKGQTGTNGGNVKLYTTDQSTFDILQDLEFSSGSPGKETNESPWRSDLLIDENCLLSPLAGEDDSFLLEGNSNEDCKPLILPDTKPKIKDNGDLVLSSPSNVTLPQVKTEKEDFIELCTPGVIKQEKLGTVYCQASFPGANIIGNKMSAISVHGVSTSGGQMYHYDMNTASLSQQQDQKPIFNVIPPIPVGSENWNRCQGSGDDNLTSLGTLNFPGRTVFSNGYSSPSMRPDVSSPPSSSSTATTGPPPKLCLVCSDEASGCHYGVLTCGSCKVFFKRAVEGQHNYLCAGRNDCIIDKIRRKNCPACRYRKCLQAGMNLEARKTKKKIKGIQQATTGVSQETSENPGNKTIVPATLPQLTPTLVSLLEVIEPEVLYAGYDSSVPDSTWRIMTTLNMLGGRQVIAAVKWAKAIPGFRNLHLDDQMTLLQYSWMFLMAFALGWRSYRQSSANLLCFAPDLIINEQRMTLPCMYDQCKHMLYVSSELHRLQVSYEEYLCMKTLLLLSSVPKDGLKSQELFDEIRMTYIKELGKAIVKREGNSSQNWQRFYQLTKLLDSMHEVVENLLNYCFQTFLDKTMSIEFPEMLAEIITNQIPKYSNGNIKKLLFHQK

Cc1c(C)c2c(c(C)c1O)CCC(C)(COc1ccc(CC3SC(=O)NC3=O)cc1)O2 (configuration not stated)
active: [1] 17.4 µM | [9] 11 µM | [12] 33.5 µM | [13] 23.8 µM | [14] 35 µM | [15] 30.2 µM
not listed: [17] | [18] | [19]
inactive: all other assays above

CC(=O)OC1CC(C)OC(C)O1 (configuration not stated)
not listed: [9] | [11] | [16] | [18] | [19]
inactive: all other assays above

c1ccc2occc2c1
not listed: [2] | [19]
inactive: all other assays above

CCCCCCCCCCCCCCOS(=O)(=O)O
active: [16] 5.1 µM
not listed: [1] | [2] | [8] | [17]
inactive: all other assays above
